Source: PubChem BioAssay (National Center for Advancing Translational Sciences (NCATS))
Compounds with a hit are over-represented: about 11% of the library has one in this group of screens.
Bst PK mod: alters activity of Bacillus stearothermophilus pyruvate kinase; purified pyruvate kinase, luminescence ATP production; ribose 5-phosphate activator present at AC10; Potency, µM; 51,000 compounds, 1.2% hits; AID 361; in the data active = potency below about 11 µM; inconclusive = mostly about 12 µM to 25 µM;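 the screen sought inhibitors and activators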;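 note: scaled between full activation by ribose 5 phosphate and full inhibition by luteolin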
ALOX15 inhib: inhibitors of human 15-lipoxygenase (ALOX15). purified 15hLO-1, xylenol orange hydroperoxide absorbance. Potency, µM (series often up to 57.1 µM), without a hit: at the highest dose activity change, negative = inhibition, actives largely listed as inhibitors. 74,000 compounds, 1.4% hits. AID 887; note: nearly all actives have a fitted effect of over 55% in size
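Hydroperoxide formed from arachidonic acid (50 uM) by purified human 15hLO-1 (40 nM) oxidizes ferrous iron, and the ferric-xylenol orange complex is read at 573 versus 405 nm. Compounds were preincubated 15 min; reaction ran 6 min at room temperature.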
ERK AVP block: vasopressin-driven ERK pathway inhibition | HEK293-V1b, vasopressin-stimulated pERK AlphaScreen | Potency, µM (highest dose often 57.5 µM), without a hit: at the highest dose activity, negative = inhibition, hits mostly inhibitors | 72,000 compounds, 0.99% hits | AID 995; note: nearly all actives have a fitted effect of over 55% in size
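HEK293 cells stably expressing V1b receptor, preincubated 30 min at 37 °C with compound, then stimulated 5 min with 25 nM vasopressin. Phospho-ERK by AlphaScreen SureFire after 5 h RT; normalized to DMSO and vasopressin; AC50 by Hill fit.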
HADH2 inhib: blocks human hydroxyacyl-CoA dehydrogenase type II; Q99714; AID 886; Potency, µM (series often up to 57.1 µM), for inactives: top-dose activity change, negative = inhibition, actives largely listed as inhibitors; recombinant HADH2, NADH fluorescence, beta-hydroxybutyryl-CoA; 73,000 compounds, 3.4% hits; note: nearly all actives have a fitted effect of over 60% in size
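NADH fluorescence (ex 360/em 450 nm) read every 30 s for 4 min; activity taken as last-minus-first time point difference. Enzyme 20 nM, NAD+ 1 mM, beta-hydroxybutyryl-CoA 90 uM, pH 9.0 Tris buffer.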
HSD17B inh: inhibitors of human HSD17B10 dehydrogenase | Potency, µM (series often up to 57.1 µM), for inactives: at the highest dose activity change, negative = inhibition, actives largely listed as inhibitors | recombinant HSD17B10, NADH fluorescence kinetic | Q99714 | AID 893 | 75,000 compounds, 7.6% hits;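 note: the protocol describes HADH2 (HSD17B10) and not the HSD17B4 of the title; nearly all actives have a fitted effect of over 70% in size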
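Activity followed as NADH fluorescence increase (ex 360, em 450 nm) every 30 seconds for 4 min, using final 90 uM beta-hydroxybutyryl CoA and 1 mM NAD+. Recombinant His-tagged enzyme, 20 nM, pH 9.0 Tris buffer, 15 min compound preincubation.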
FLuc inh: blocks Photinus pyralis firefly luciferase activity | P08659 | purified firefly luciferase, luminescence, 8 min | Potency, µM (titrated, usually from 57.1 µM), for inactives: at the top dose activity change, negative = inhibition, hits mostly inhibitors | 72,000 compounds, 2.2% hits | AID 411; note: nearly all actives have a fitted effect of over 40% in size
Target sequence (P08659 whole entry, looked up): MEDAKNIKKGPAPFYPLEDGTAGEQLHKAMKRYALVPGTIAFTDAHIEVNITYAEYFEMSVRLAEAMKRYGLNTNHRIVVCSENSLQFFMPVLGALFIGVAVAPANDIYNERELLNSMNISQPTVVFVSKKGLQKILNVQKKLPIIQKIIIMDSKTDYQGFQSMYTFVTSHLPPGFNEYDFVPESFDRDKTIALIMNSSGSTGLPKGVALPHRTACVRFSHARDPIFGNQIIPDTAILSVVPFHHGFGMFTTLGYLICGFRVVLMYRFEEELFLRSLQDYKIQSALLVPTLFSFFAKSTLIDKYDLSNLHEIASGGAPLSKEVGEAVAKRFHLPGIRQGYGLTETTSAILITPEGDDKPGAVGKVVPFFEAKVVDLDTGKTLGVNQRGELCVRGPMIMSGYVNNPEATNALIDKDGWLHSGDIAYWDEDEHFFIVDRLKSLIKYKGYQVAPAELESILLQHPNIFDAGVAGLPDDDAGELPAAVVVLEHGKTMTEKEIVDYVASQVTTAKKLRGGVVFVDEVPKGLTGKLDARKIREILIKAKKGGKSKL
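Compounds were tested as concentration series (qHTS) against purified P. pyralis luciferase with luciferin and 10 uM ATP in 50 mM imidazole pH 7.2, 50 mM KCl, 7 mM MgCl2, 0.01% Tween 20, 0.05% BSA. Luminescence was read after 8 min at ambient temperature.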
Active calls of the source: *; i = inactive; u = inconclusive; x = no result shown; [ ] = another dose, or the depositor's remark. Unless noted, calls come from the whole dose curve; as a rule, active = well fitted curve in the direction sought with a large enough effect; inconclusive = small, poorly fitted or top-dose-only effect, or another doubt; inactive = no such curve, though single readings can be large; an effect the other way counts as inactive or inconclusive. Unless noted, % is set by controls: 0 for no effect and ±100 for the full control effect; potency is the fitted concentration of half-maximal effect.

SMILES | Bst PK mod | ALOX15 inhib | ERK AVP block | HADH2 inhib | HSD17B inh | FLuc inh
O=C(COC(=O)c1ccccc1Oc1ccccc1)NCc1ccco1 | >57 | 13µM* | u | -13% | 16µM* | -1%
O=c1cc(-c2ccc(O)cc2)oc2c([C@H]3O[C@@H](CO)[C@@H](O)[C@@H](O)[C@@H]3O)c(O)cc(O)c12 | x | -6%[25.6 µM] | -1%[25.7 µM] | -16%[25.6 µM] | -7%[25.6 µM] | -5%[25.5 µM]
COc1ccc(NC(=O)NCCCN2CCCC2=O)cc1 | x | -1% | 1% | 4% | 12% | 1%
COc1cc(C2N(c3ccccn3)C(=O)C3CCCN32)cc(OC)c1OC (stereo not given) | >57 | 1% | -6% | 5% | -4% | -1%
Cc1cc(C)nc(/N=c2/ssnc2Cl)c1 | x | u | u | 0.13µM* | -13% | 0%
Cc1ccc2[nH]c(=S)cc(C)c2c1 | >57 | 3.2µM* | -13% | u | -18% | 0%
O=C(Nc1ccccc1)N1CCCC2(CCN(C(=O)c3cnccn3)CC2)C1 | x | 7% | -12% | 4% | 3% | 1%[11.4 µM]
CCNC(=O)N1c2ccc(OCC)cc2C(C)=CC1(C)C | >57 | -19% | -21% | -22% | 32µM* | -3%
Cn1c(=O)c2[nH]c(CS(=O)(=O)Cc3nc4c([nH]3)c(=O)n(C)c(=O)n4C)nc2n(C)c1=O | x | 16%[11.4 µM] | -6%[11.5 µM] | -9%[11.4 µM] | 2.5µM* | 2%[11.4 µM]
COc1cccc2c(=O)c(SC(F)(F)C(F)C(F)(F)F)c(C)[nH]c12 (stereo not given) | >26 | x | x | x | x | 1%[25.5 µM]
CCOC(=O)c1c(C)[nH]c(C(=O)Nc2ccc3c(c2)OCO3)c1C | i | -8% | 21% | -5% | -7% | 13µM*
CCOC(=O)N1CCN(C(=O)CSc2nnc(-c3ccc(C)c(C)c3)o2)CC1 | x | 2% | u | 2% | -1% | -10%
Cc1ccc(S(=O)(=O)Nc2ccc3oc(=O)sc3c2)c(C)c1 | x | u | 26% | 13µM* | u | -2%
COc1ccc2[nH]c(=O)c(CN(Cc3ccccc3)Cc3nnnn3CC3CCCO3)cc2c1 (stereo not given) | x | u | -25% | u | 32µM* | u
CCc1nc(SCC(=O)N2CCN(c3ccccc3)CC2)c2c(=O)n(C)c(=O)n(C)c2n1 | x | -22% | x | 6% | 25µM* | 0%
COC(=O)c1ccc(C(NC(=O)OCc2ccccc2)/C(F)=C/[C@@H](C)C(=O)NC2CCCCC2)cc1 (stereo not given in full) | x | -5% | 3% | 16% | -3% | x
COCCCNC(=O)c1cc2c(=O)n(C)c3ccccc3c2n1C | x | -18% | u | 1% | 32µM* | -4%
O=C(O)C[C@H]1OCC=C2C[N@@+]3([O-])CC[C@]45c6ccccc6N[C@@H]4[C@@H]1[C@H]2C[C@H]53 | x | 1%[11.4 µM] | 8%[11.5 µM] | -1%[11.4 µM] | 5%[11.4 µM] | 3%[11.4 µM]
O=C(O)c1c[nH]c2ccc(S(=O)(=O)N3CCN(c4ccc(F)cc4)CC3)cc2c1=O | >57 | -7% | -7% | -23% | u | -2%
CCN(CC)CCCn1c(-c2ccccc2)nc2c(N(CCOC)CCOC)nc(C)nc21 | x | 1% | -10% | u | 32µM* | x
CCc1nc(N2CCOCC2)c(C#N)c2c1COC(C)(C)C2 | >57 | -6% | -20% | 25µM* | 25µM* | 1%
Cc1ccc2[nH]c3c(c2c1)CCC3=O | >57 | -2% | 6% | u | 32µM* | -2%
O=C1SC(SCc2ccccc2)=N/C1=C\c1ccco1 | >57 | u | 6% | u | 13µM* | 3%
COc1ccccc1CCn1c(=O)c(-c2ccccc2)nc2cncnc21 | x | -12% | -25% | -4% | -8% | 0%[11.4 µM]
CC(CCc1nc2ccccc2s1)(c1ccc(O)cc1)c1ccc(O)cc1 | x | -25%[11.4 µM] | 15%[11.5 µM] | u | -26%[11.4 µM] | 1%[11.4 µM]
SMILES | Bst PK mod | ALOX15 inhib | ERK AVP block | HADH2 inhib | HSD17B inh | FLuc inh
COc1ccccc1NC(=O)c1ccc(Br)o1 | >57 | 3% | 14% | -11% | -6% | -2%
COc1cc2c3cc1Oc1c(OC)c(OC)cc4c1[C@@H](Cc1ccc(O)c(c1)Oc1ccc(cc1)C[C@@H]3N(C)CC2)CN(C)C4 | x | -6%[11.4 µM] | -3%[11.5 µM] | 11%[11.4 µM] | 8%[11.4 µM] | -1%[11.4 µM]
Cc1ccc(S(=O)(=O)N=Nc2c(O)[nH]c3cc(O)c(C(=O)O)cc23)cc1 | x | -2%[11.4 µM] | -14%[11.5 µM] | u | -1%[11.4 µM] | 3%[11.4 µM]
CCSC1=N/C(=C\c2ccc3c(c2)OCO3)C(=O)S1 | x | -26% | 11% | -9% | -6% | -2%
COc1ccccc1C(=O)Nc1ccc2c(c1)OCO2 | x | -2% | -5% | 2% | 1% | 25µM*
N#Cc1c(/N=C/c2ccco2)oc(-c2ccccc2)c1-c1ccccc1 | >57 | -16% | -1% | -10% | u | 4%
Cc1cc(=O)oc2cc(OC(C)C)ccc12 | x | 8% | -8% | 38% | 32µM* | 0%
CC(=O)OC1CC(C)OC(C)O1 (stereo not given) | x | -1% | -17% | 1% | 2% | x
Cc1ccc2c(c1)c1c(n2CC2COC(C)(C)O2)C(=O)CCC1 (stereo not given) | x | -12% | 16% | -16% | 25µM* | -1%
COc1cccc(-c2ccc3ncnc(NCCN4CCOCC4)c3c2)c1 | x | 7% | 0% | 8% | -8% | -1%[2.29 µM]
CC(Cc1ccc(O)c(O)c1)(NN)C(=O)O (stereo not given) | x | i | 4% | x | 20µM* | x
O=c1cnc2cnc(OCc3ccccc3)nc2n1Cc1ccc(F)cc1 | x | -16% | 32% | -9% | -25% | -3%[11.4 µM]
COc1cc(NC(=O)c2cc3sccc3n2C)cc(OC)c1 | 4* | -17% | -11% | 0% | 0% | 13µM*
CC(C)=CCC[C@](C)(O)C1CC=C(C)CC1 (stereo not given in full) | x | 13µM* | 40% | x | 5% | x
NC1(C(=O)NC2(C(=O)O)CCCC2)CCCC1 | x | 4%[11.4 µM] | -3%[11.5 µM] | -5%[11.4 µM] | 4%[11.4 µM] | 0%[11.4 µM]
COc1ccc(-c2ccc(-c3noc(-c4ccccc4F)n3)c(OC)n2)cc1 | >57 | 3% | -7% | 13µM* | 2µM* | -1%
COc1ccc(Oc2ncc3nc(-c4ccc(OC)cc4)c(=O)n(C)c3n2)cc1 | x | 3% | 9% | 3% | -11% | 2%[11.4 µM]
N#Cc1cccc(NC(=O)N2CCCC3(CCN(C(=O)c4ccco4)CC3)C2)c1 | x | u | -15% | -1% | -21% | -2%[11.4 µM]
FC(F)(F)c1cc(CN2CC3(CCNCC3)C2)cc(C(F)(F)F)c1 | x | 3% | -9% | 8% | 1% | 0%[11.4 µM]
Cn1c(-c2ccc3nc(N)sc3c2)nc2cc(N)ccc21 | i | -6% | -17% | u | 25µM* | -24%
N#CCCn1c(=O)c(-c2cccc(C#N)c2)nc2cnc(Oc3cccc(Cl)c3)nc21 | x | 1% | -2% | u | 32µM* | 3%[11.4 µM]
N#Cc1nc(COc2ccc(F)cc2)oc1NCCN1CCOCC1 | >57 | 2% | 2% | -5% | -4% | -3%
CCCCn1c(NC(C)=O)c(C#N)c2nc3ccccc3nc21 | x | -5% | -5% | 240% | 32µM* | 2%
